# Experimental data as given in ChEMBL document CHEMBL3988442, “University of Dundee, Small-Polar-MMV Screening Library” (2021).
# Several values for one entry are separate records, joined by “and”; a condition that tells them apart may be missing. Equal values may be shown once. Out of some 34,000 compounds screened, about 290 (0.85%) showed an effect of 50% or more. The entries come from a sample that favours strong results as a whole.
# Tested on: Plasmodium falciparum
# Experiment: Plasmodium falciparum sporozoite viability assay
# Type: functional, organism-based
# Design: scale not given: in the data most compounds retested in dose-response had high values
SMILES,Percent Effect [%],Percent Effect (10 mM as filed; unlikely as a test dose)
O=C(CN1CCCS1(=O)=O)Nc1ccc(OC2CCCC2)cc1,-4.929,
Cc1cc(C2CCN(C(=O)c3cnn(C)c3)CC2)ccn1,2.879,
Cn1ccnc1CN1CCN(Cc2noc(C3CC3)n2)CC1,10.42,
CCn1cnnc1C1CCN(C(=O)CCCOc2ccccc2)CC1,,42.92% and 40.5% and 58.13%
Cc1nc(C)n(C2CCCN(C(=O)CCOC(C)C)C2)n1 (configuration not stated),5.53,
CC1COCCN1C(=O)COc1cccc(Oc2ccccn2)c1 (configuration not stated),,-6.319% and -6.647% and 2.396%
CC(C)C(=O)N1CCN(Cc2csc(-c3ccccn3)n2)CC1,,63.59% and 62.99% and 41.75%
COc1ccc(S(=O)(=O)N2C[C@@H]3CN(C)CCO[C@@H]3C2)cc1,1.798,
CC(C)(C)n1ncc2c1CCCC2NCc1ccc2c(c1)CCO2 (configuration not stated),,65.53% and 54.34%
CC(C(=O)N1CCN(Cc2ccc3c(c2)OCO3)CC1)n1ccnc1 (configuration not stated),3.608,
CCn1ncc2c1CCCC2NCc1ccc(OC)c(C)c1 (configuration not stated),1.069,
CSc1cc2c(cc1NC(=O)NCC(=O)N(C)C)OCCO2,,-16.92% and -17.04% and -26.51%
Cc1cnccc1-n1nc(C(C)C)nc1CCN(C)S(C)(=O)=O,,-20.65% and -22.07%
Cc1ccc(C(=O)NCC(O)c2cccc(F)c2)c(=O)[nH]1 (configuration not stated),-4.578,
Cc1ccc(OCc2occc2C(=O)N2CCOC(C(=O)O)C2)cc1 (configuration not stated),16.87,
COCC(=O)N1CCCC(C)(c2nncn2C)C1 (configuration not stated),4.813,
O=C1NCCN2CCN(C(=O)Nc3ccc(-c4ccccc4)cc3)CC12 (configuration not stated),,-23.97% and -24.61%
Cc1ccccc1-c1noc(CN2CC(n3cccn3)C2)n1,-26.31,
CC1CCN(S(=O)(=O)NCc2ccccc2Cn2cccn2)CC1,3.533,
N#Cc1cccc(N2CC3(CCN(C(=O)c4ccncc4)C3)CC2=O)c1.O=C(O)C(F)(F)F (configuration not stated),-19.71,
c1ccc2oc(CN3CCCC3Cn3cncn3)nc2c1 (configuration not stated),3.888,
COc1ncnc(N(C)C)c1NC(=O)c1cscc1C,-11.09,
COc1cc(CNCc2ccnc(N3CCCCC3)c2)cc(OC)c1,3.028,

SMILES,Percent Effect [%],Percent Effect (10 mM as filed; unlikely as a test dose)
Cc1cc(C)n(CC2CCCCN2CCc2ccncc2)n1 (configuration not stated),5.224,
O=C1C(NCc2nnc3n2CCCC3)CCCN1c1ccccc1 (configuration not stated),6.53,
c1cnc(-c2nc(CN3CCC(c4ccn[nH]4)CC3)cs2)nc1,5.764,
CN1CCOC(CNC(=O)CCCOc2cccc(F)c2)C1 (configuration not stated),,7.848% and 7.883% and 5.332%
O=C(CC1CC1)N1CCCn2nnc(CNc3ncccn3)c2C1,2.773,
COc1ccc(-c2noc(-c3ccc(N4CCC[C@H]4CO)nc3)n2)cc1,,49.77% and 66.78% and 41.57%
CC(=O)N1CCCC1c1ccc(C(=O)N2CCOCC2)s1 (configuration not stated),9.227,
CNC(=O)N1CC[C@H]2N(C)CC[C@@]2(C(=O)N2CCOCC2)CC1.O=C(O)C(F)(F)F,9.37,
Cc1c[nH]nc1C1CCN(C(=O)C2CCOCC2)C1 (configuration not stated),-9.491,
Cc1nc(C)n(CC2CCCN2Cc2nc(-c3ccco3)no2)n1 (configuration not stated),,-0.3641% and 0.04429% and -1.23%
O=C(O)[C@@H]1CCN(C(=O)Cc2ccccn2)[C@@H]1c1ccc(F)cc1,2.558,
CC(C)n1nnc(CC(=O)NCC2(c3ccccc3F)CCCC2)n1,17.65,
Cc1[nH]ccc1C(=O)Nc1cccc(CN2CCC(O)CC2)c1,11.84,
O=C(O)CCCNC(=O)N1CCc2c([nH]c3ccc(Cl)cc23)C1,,31.15% and 28.91%
CCOC[C@H]1CC[C@H]2[C@H](CCN2C(=O)c2cnccn2)O1,7.105,
NC(=O)C1CN(C(=O)Nc2ccc(SC(F)(F)F)cc2)CCO1 (configuration not stated),26.37,
CNC(=O)[C@@H]1CCO[C@@H]2CCN(CCc3ccccc3)C[C@H]21.O=C(O)C(F)(F)F,14.59,
COc1c(C2CCCN2CC(=O)Nc2nc(C)cs2)c(C)nn1C (configuration not stated),-5.597,
Cc1ccc(-c2nnc(CN3CCc4cnc(C)nc4C3)o2)cc1,,3.206% and -6.075% and -3.091%
O=C(Nc1cccc(Cl)c1)c1nn(C2CCS(=O)(=O)C2)c2c1CCCC2 (configuration not stated),,70.24% and 80.75% and 81.2%
c1cc2c(cc1CN(Cc1nc(C3CC3)no1)C1CCCC1)OCO2,,12.71% and 9.481% and -1.226%
Cc1cc(C)c(S(=O)(=O)NCCC(=O)NCc2ccoc2)c(C)c1,-16.91,
Clc1ccc(OCCCN2CCN(c3cnccn3)CC2)cc1,-11.56,

SMILES,Percent Effect [%],Percent Effect (10 mM as filed; unlikely as a test dose)
O=C(CCn1cccn1)NS(=O)(=O)N1CCCc2ccccc21,,88.08% and 94.17% and 83.19%
CCC1CCCCN1C(=O)c1ccnc(N(C)C)c1 (configuration not stated),0.6463,
Cc1cc(C(=O)N2CCC3(C2)CN(c2cccnc2)C(=O)CN3C)[nH]n1.O=C(O)C(F)(F)F.O=C(O)C(F)(F)F (configuration not stated),9.444,
Cc1nc(CN2CCOC(Cn3cncn3)C2)nc2ccccc12 (configuration not stated),,1.85% and -1.802% and -10.11%
Cc1nn(C)cc1CN1CCC(c2ncc(Cl)cc2S(C)(=O)=O)CC1,3.927,
Cc1cnn(CC2CN(CC(=O)Nc3ccnn3C(C)C)CCO2)c1 (configuration not stated),2.692,
CCNC(=O)c1cc(OC)c2cc(F)cc(C)c2n1,1.557,
CNCC(=O)N1CCCC(c2ccnc(Nc3cnccn3)n2)C1 (configuration not stated),-8.636,
Cc1cc(C)n(C2CCN(Cc3nc4ccccc4n3C)CC2)n1,1.623,
O=c1cc(N2CCNCC2)cnn1CCc1ccc(F)cc1,,-29.24% and -24.74%
CC(=O)N1CCCC(Cc2cncc(Br)c2)C1 (configuration not stated),6.529,
CC(NC(=O)c1cc(C(C)C)[nH]n1)C(=O)Nc1ccccc1 (configuration not stated),,72.25% and 63.23% and 81.29%
c1cc(C2CCN(c3cnccn3)CC2)ccn1,11.86,
O=S(=O)(c1ccccc1)N1CC[C@]2(C[C@@H](OCC3CC3)CO2)C1,-7.967,
CN(C)c1ncc(-c2cncnc2)c(C2CNCCO2)n1.Cl (configuration not stated),-2.536,
COc1ccc(-c2ccc(C3CNCCO3)nc2)cc1.Cl (configuration not stated),,82.18% and 93.08% and 86.88%
Cl.OC1(c2ccc(F)cc2)CCN(Cc2ccccc2N2CCCC2)CC1,10.2,
CCOc1ccc(N2CCCN=C2NC(=O)c2cccc(Cl)c2)cc1,-13.96,
O=C(CCn1ccnc1)N1CCC(c2nnc(-c3ccccn3)o2)CC1,18.74,
COCc1noc(-c2ccc(N3CCCC3c3nccs3)nc2)n1 (configuration not stated),12.02,
Cc1nc(CN2CC(CCCc3ccccn3)(C(=O)N(C)C)C2)co1,-0.6757,
CN(C)C(=O)CCNC(=O)Nc1sc2ccccc2c1Cl,,44.04% and 58.57% and 53.39%
COc1ccc2cc(C3CN(C(=O)CCNC(C)=O)CCO3)ccc2c1 (configuration not stated),,97.44% and 100.2% and 98.47%

SMILES,Percent Effect [%],Percent Effect (10 mM as filed; unlikely as a test dose)
O=C(c1cn(-c2ccccc2Cl)nn1)N1CCSCC1,,-17.97% and -41.49%
CN1CCOC(C(=O)Nc2ccc3c(c2)nc(C(C)(C)C)n3C)C1 (configuration not stated),,104.1% and 105.2%
Cl.Cl.NCC(=O)N1CCCC(c2ccnc(Nc3cnccn3)n2)C1 (configuration not stated),10.19,
O[C@H]1CN(Cc2c[nH]nc2-c2ccccc2)CC[C@@]12CCCO2,16.42,
Cc1ccccc1OC1CCN(S(=O)(=O)c2c(C)n[nH]c2C)CC1,0.8951,
CC(NCC1=Cc2cc(Cl)ccc2OC1)c1nnc2n1CCCC2 (configuration not stated),-0.2255,
Cc1ccc(-c2nc(CN3CCc4cnc(C)nc4C3)no2)cc1,16.875,
Cc1csc(CNCC(C)c2nc3ccccc3o2)n1 (configuration not stated),10.3,
O=C(C1CCOC1)N1C[C@H]2CN(Cc3cccc(F)c3)C(=O)[C@H]2C1 (some centres not stated),12.32,
CC(Cn1ccnc1)NC(=O)C1(c2ccc(F)cc2)CCCC1 (configuration not stated),23.02,
c1csc(-c2nc(CN3CCOC(Cn4cncn4)C3)cs2)c1 (configuration not stated),,44.25% and 56.8% and 40.33%
c1cc(-c2cn[nH]c2)ncc1CN1CCCCC1,,-7.187% and -9.51%
CCOC(=O)CN1CCC2(CC1)CC(=O)c1ccc(OC)cc1O2,-0.03409,
Cc1cnn(CC2CN(Cc3ccccn3)CCO2)c1 (configuration not stated),-1.077,
CCCC(C)C(=O)NCc1cn2cc(Br)ccc2n1 (configuration not stated),-3.946,
COc1ccc2cc(C3CN(C(=O)C4CCOCC4)CCO3)ccc2c1 (configuration not stated),,90.24% and 38% and 72.69%
O=C(COCc1ccccc1Cl)N1CCN(c2ncccn2)CC1,3.259,
COc1ccccc1OCCC(=O)N1CCCCC1c1nccs1 (configuration not stated),-5.924,
COCCN(C(=O)c1ccccn1)c1nc2c(s1)CCc1c-2cnn1C,,80.83% and 57.64% and 71.31%
Cc1ccnc(NC(=O)c2ccc(-n3ncc(C#N)c3N)cc2)c1,11.53,
CN(C)C(=O)CS(=O)(=O)Cc1cc(Cl)c2c(c1)OCCO2,4.247,
CC1=N[C@@]2(CC[C@@H]3CN(Cc4ccccc4)C[C@@H]32)C(=O)N1CC1CC1.O=C(O)C(F)(F)F,2.527,
CC(O)CN1CCN(C(=O)CCOc2ccccc2F)CC1 (configuration not stated),,8.088% and -8.879% and -8.774%
